Source: PubChem BioAssay (Tox21)
Where “and” joins values, the source holds several entries; their conditions need not be identical. Identical values can stand only once. Records with an inconclusive call do not appear. Where a call stands in place of a potency, no number is given. Some structures have more than one record in an assay (separate samples or runs), and their calls can disagree. Calls of active or inactive are those of the source. Unless noted, calls come from the whole dose curve; as a rule, active = well fitted curve in the direction sought with a large enough effect in the repeat runs; inconclusive = weak or mixed curves; inactive = no such curve, though single readings can be large; an effect the other way counts as inactive or inconclusive.

What was measured:
[1] = qHTS assay to identify small molecule agonists of the endoplasmic reticulum stress response signaling pathway (AID 1159516; active = well fitted activation curve with a large enough effect in the signal ratio in the repeat runs, not every such curve was filed as active; the % refers to the signal ratio; note: potency is the fitted concentration of half-maximal effect)
Outline: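 Ratiometric FRET readout (405 nm excitation; 460 and 530 nm emission) of a beta-lactamase gene driven by the ER stress response element, after 2 hr substrate loading. HeLa ESRE-bla cells were seeded overnight and treated with compounds for only 5 hr at 37 C.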

[2] = qHTS assay to identify small molecule agonists of the endoplasmic reticulum stress response signaling pathway - cell viability counter screen (AID 1159517; calls by dose curve; note: nearly all actives have a fitted effect of over 50% in size; note: potency is the fitted concentration of half-maximal effect)
Outline: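 Cpd-treated ESRE-bla HeLa (5 hr, 37 C) → LiveBLAzer 2 hr RT → CellTiter-Glo 30 min RT → luminescence.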

[3] = target: Nuclear receptor ROR-gamma (Homo sapiens) (UniProt P51449); experiment: qHTS assay to identify small molecule antagonists of the retinoid-related orphan receptor gamma (ROR-gamma) signaling pathway (AID 1159521; note: nearly all actives have a fitted effect of over 50% in size; note: potency is the fitted concentration of half-maximal effect)
Outline: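 RORγ antagonism is scored from reduced reporter luminescence in Tet-on CHO cells. Induction used 1 uM final doxycycline hyclate for 16 h at 37 C, following a 2 h compound exposure.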

[4] = qHTS assay to identify small molecule agonists of the AP-1 signaling pathway - cell viability counter screen (AID 1159525; calls by dose curve; note: nearly all actives have a fitted effect of over 55% in size; note: potency is the fitted concentration of half-maximal effect)
Outline: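 Each titration point was normalised to DMSO and tetra n-octyl ammonium bromide controls. The read was Cell Titer Glo luminescence after 30 min at RT, following 5 h compound exposure of ME-180 AP-1-bla cells at 37 °C.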

[5] = qHTS assay to identify small molecule agonists of the AP-1 signaling pathway (AID 1159526; calls by dose curve; note: potency is the fitted concentration of half-maximal effect)
[6] = qHTS assay to identify small molecule antagonists of the vitamin D receptor (VDR) signaling pathway - cell viability counter screen (AID 743225); note: nearly all actives have a fitted effect of over 50% in size; note: potency is the fitted concentration of half-maximal effect
Outline: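 Cells (VDR-UAS-bla HEK 293T) are plated, rested 4 h at 37C, dosed with compound and 3 nM final 1-alpha,25-dihydroxy vitamin D3, and incubated 16 h. Viability is taken from CellTiter-Glo luminescence in the reporter wells.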

[7] = qHTS assay to identify small molecule agonists of the RXR signaling pathway - cell viability counter screen (AID 1159529); note: nearly all actives have a fitted effect of over 50% in size; note: potency is the fitted concentration of half-maximal effect
Outline: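 Cell viability is measured by CellTiter-Glo luminescence, 30 min at room temperature, in wells already read for beta-lactamase. Engineered HEK 293T cells (RXR-alpha-UAS-bla) are dosed 16 hr at 37 C. Tetraoctyl ammonium bromide serves as positive control.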

[8] = qHTS assay to identify small molecule antagonists of the retinoid-related orphan receptor gamma (ROR-gamma) signaling pathway - cell viability counter screen (AID 1159520); note: nearly all actives have a fitted effect of over 50% in size; note: potency is the fitted concentration of half-maximal effect
Outline: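 Tet-on ROR gamma CHO cells (1,000/well) were plated 4 hr, given compounds in DMSO for 2 hr at 37 C, then induced with 1 uM final doxycycline for 16 hr. Viability was read as ATP by CellTiter-Glo luminescence after 30 min.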

[9] = target: Retinoic acid receptor RXR-alpha (Homo sapiens) (UniProt P19793); experiment: qHTS assay to identify small molecule agonists of the RXR signaling pathway (AID 1159527; calls by dose curve; note: nearly all actives have a fitted effect of over 35% in size)
Chain of Retinoic acid receptor RXR-alpha (Homo sapiens) (P19793 whole entry, looked up): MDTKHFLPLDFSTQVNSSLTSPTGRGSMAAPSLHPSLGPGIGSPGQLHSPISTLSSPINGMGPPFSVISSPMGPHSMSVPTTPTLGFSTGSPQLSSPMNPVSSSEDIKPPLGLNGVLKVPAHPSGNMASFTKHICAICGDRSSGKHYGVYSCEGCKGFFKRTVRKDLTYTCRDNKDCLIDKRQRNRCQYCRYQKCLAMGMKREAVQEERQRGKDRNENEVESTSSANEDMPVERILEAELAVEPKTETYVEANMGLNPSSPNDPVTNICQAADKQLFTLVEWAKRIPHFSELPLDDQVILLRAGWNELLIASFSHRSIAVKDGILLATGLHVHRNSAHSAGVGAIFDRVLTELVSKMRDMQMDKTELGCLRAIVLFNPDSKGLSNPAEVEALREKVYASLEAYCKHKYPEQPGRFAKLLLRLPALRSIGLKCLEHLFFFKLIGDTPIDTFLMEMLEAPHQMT
Outline: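 qHTS of the Tox21 10K library in GeneBLAzer RXR-alpha HEK 293T cells carrying a beta-lactamase reporter […]; 16 hr treatment, 9-cis retinoic acid as agonist control, FRET read-out.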

Structure (SMILES)	Potency [1]	Potency [2]	Potency [3]	Potency [4]	Potency [5]	Potency [6]	Potency [7]	Potency [8]	outcome [9]
CC(C)(C)c1ccc(CSc2cnn(C(C)(C)C)c(=O)c2Cl)cc1	inactive	inactive	0.154 µM (active)	inactive	inactive	–	–	–	–
O=[N+]([O-])c1ccc(Oc2ccc(C(F)(F)F)cc2[N+](=O)[O-])cc1	inactive	inactive	inactive	inactive	inactive	inactive	inactive	–	–
CCCN(CCC)CCc1c[nH]c2ccccc12	inactive	inactive	–	inactive	43.1 µM (active)	inactive	inactive	inactive	–
COc1cc(N)c(Cl)cc1C(=O)NC1CN2CCC1CC2 (stereo not drawn)	–	inactive	inactive	inactive	inactive	inactive	inactive	inactive	inactive
Nc1ccccc1C(=O)Oc1ccc2ccccc2c1	inactive	43.6 µM (active)	inactive	–	–	inactive	–	–	–
CS(=O)(=O)c1ccc(C(=O)C2C(=O)CCCC2=O)c([N+](=O)[O-])c1	inactive	–	–	inactive	–	–	inactive	inactive	–
ClC1=C(Cl)[C@]2(Cl)[C@H]3[C@H]([C@H]4C=C[C@H]3C4)[C@@]1(Cl)C2(Cl)Cl	inactive	–	–	inactive	inactive	inactive	inactive	–	–
CC1(C)CC/C(=C/c2ccc(Cl)cc2)C1(O)Cn1cncn1 (stereo not drawn)	inactive	–	24.2 µM (active)	inactive	–	–	inactive	inactive	–
CC(C)CCCCCCCOP(=O)(Oc1ccccc1)Oc1ccccc1	inactive	inactive	–	–	–	inactive	–	inactive	–
CC(=O)O[C@H]1CC[C@@]2(C)C(=CC[C@@H]3[C@@H]2CC[C@]2(C)C(=O)CC[C@@H]32)C1	inactive	–	48.6 µM (active)	–	–	inactive	–	inactive	–
COc1ccc(N)cc1N	inactive	inactive	7.08 µM (active) and 14.7 µM (active)	50.5 µM (active) and inactive	–	inactive	–	–	inactive
Nc1ccc(Sc2ccc(N)cc2)cc1	–	inactive	inactive	inactive	–	–	–	inactive	–
N#C/C=C/C#N	–	inactive	inactive	inactive	inactive	inactive	inactive	inactive	inactive
CC(=O)[O-].CC(=O)[O-].O.O.[Cd+2]	0.216 µM (active)	–	–	–	–	15.3 µM (active)	13.6 µM (active)	inactive	–
CC(=O)[O-].[Tl+]	inactive	inactive	–	inactive	inactive	inactive	–	inactive	–
O=C(CBr)c1ccc(O)cc1	inactive	inactive	48.6 µM (active)	inactive	–	inactive	inactive	–	inactive

Structure (SMILES)	Potency [1]	Potency [2]	Potency [3]	Potency [4]	Potency [5]	Potency [6]	Potency [7]	Potency [8]	outcome [9]
ClC1=C(Cl)[C@]2(Cl)[C@@H]3[C@@H]4C[C@@H]([C@H]5O[C@@H]45)[C@@H]3[C@@]1(Cl)C2(Cl)Cl	–	54.9 µM (active)	19.3 µM (active)	43.6 µM (active)	–	–	–	61.1 µM (active)	–
CCOCCOC(C)=O	inactive	–	inactive	inactive	inactive	–	inactive	inactive	–
CC(=O)Nc1ccc2c(c1)Cc1ccccc1-2	inactive	–	inactive	inactive	inactive	inactive	inactive	inactive	inactive
N#CCCSCCC#N	inactive	inactive	–	inactive	inactive	inactive	inactive	inactive	inactive
O=C(NC(=O)c1c(F)cccc1F)Nc1cc(Cl)c(OC(F)(F)C(F)F)c(Cl)c1	–	inactive	inactive	inactive	inactive	inactive	inactive	inactive	–
CC(C)(C)C(O)/C(=C\c1ccc(Cl)cc1Cl)n1cncn1 (stereo not drawn)	inactive	inactive	41.6 µM (active)	–	–	52.8 µM (active)	–	–	–
O=C1NCN(c2ccccc2)C12CCN(CC1COc3ccccc3O1)CC2 (stereo not drawn)	inactive	–	inactive	inactive	inactive	inactive	6.74 µM (active)	inactive	–
O=[N+]([O-])c1c2ccccc2cc2ccccc12	–	inactive	inactive	inactive	–	–	–	inactive	–
Clc1ccc(C(Cl)(Cl)Cl)c(Cl)c1	inactive	–	inactive	inactive	inactive	inactive	19.6 µM (active)	inactive	inactive
CCOC(=O)C1(c2ccccc2)CCN(CCC(C#N)(c2ccccc2)c2ccccc2)CC1	–	inactive	18.8 µM (active)	inactive	inactive	inactive	inactive	inactive	–
Cc1cc(C(F)(C(F)(F)F)C(F)(F)F)ccc1NC(=O)c1cccc(I)c1C(=O)NC(C)(C)CS(C)(=O)=O	inactive	inactive	–	inactive	–	inactive	–	inactive	inactive
C[C@]12CC[C@H]3[C@@H](CCC4=CC(=O)CC[C@@]43C)[C@@H]1CC[C@@H]2O	inactive	inactive	–	inactive	–	inactive	inactive	inactive	–
Cc1cc(SCc2sc(-c3ccc(C(F)(F)F)c(F)c3)nc2C)ccc1OCC(=O)O	inactive	–	inactive	inactive	–	21.9 µM (active)	19.5 µM (active)	inactive	–
Clc1ccc(CO/N=C(\Cn2ccnc2)c2ccc(Cl)cc2Cl)c(Cl)c1	–	23.9 µM (active)	26.6 µM (active)	–	–	–	–	26.6 µM (active)	–
Clc1ccc(-c2ccc(Cl)c(Cl)c2Cl)c(Cl)c1Cl	–	–	–	–	–	inactive	–	–	–
